Measured values published in ChEMBL document CHEMBL3988442, “University of Dundee, Small-Polar-MMV Screening Library” (2021).
For some assays here: Measured potencies and affinities stand elsewhere.

How the values were obtained:
Parameters in all cases: scale not given: direction of the effect not stated beside the values
[1] = biological target: Protein translocase subunit SecA (Escherichia coli (strain K12)) (UniProt P10408); experiment: Assay to Identify E. coli SecA ATPase Inhibitors; type: functional; details: 30 µM
Chain of Protein translocase subunit SecA (Escherichia coli (strain K12)) (P10408 whole entry): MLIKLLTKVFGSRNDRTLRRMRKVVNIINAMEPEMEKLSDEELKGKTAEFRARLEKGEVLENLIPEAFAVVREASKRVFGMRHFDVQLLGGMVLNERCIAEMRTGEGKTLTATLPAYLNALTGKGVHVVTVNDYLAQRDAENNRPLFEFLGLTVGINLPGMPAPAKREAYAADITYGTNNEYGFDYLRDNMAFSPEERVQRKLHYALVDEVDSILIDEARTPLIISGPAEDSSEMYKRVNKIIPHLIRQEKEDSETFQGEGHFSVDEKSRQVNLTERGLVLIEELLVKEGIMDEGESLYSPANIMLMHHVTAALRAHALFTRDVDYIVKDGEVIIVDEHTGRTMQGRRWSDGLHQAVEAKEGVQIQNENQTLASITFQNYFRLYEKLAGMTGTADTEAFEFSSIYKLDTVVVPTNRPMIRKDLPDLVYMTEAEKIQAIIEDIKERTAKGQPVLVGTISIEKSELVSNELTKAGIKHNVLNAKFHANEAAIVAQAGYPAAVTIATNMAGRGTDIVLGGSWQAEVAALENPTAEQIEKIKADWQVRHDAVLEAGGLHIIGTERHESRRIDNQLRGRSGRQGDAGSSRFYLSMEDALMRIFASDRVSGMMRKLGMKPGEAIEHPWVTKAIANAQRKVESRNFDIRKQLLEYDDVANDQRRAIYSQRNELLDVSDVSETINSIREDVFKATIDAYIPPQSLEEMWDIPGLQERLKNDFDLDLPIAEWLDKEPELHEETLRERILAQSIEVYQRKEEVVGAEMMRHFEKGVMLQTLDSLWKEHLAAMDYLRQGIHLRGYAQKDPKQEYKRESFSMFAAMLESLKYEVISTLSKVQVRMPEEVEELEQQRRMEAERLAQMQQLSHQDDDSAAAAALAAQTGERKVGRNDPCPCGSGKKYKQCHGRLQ

[2] = biological target: T1, Ubiquitin-activating enzyme e1, putative (Leishmania donovani (strain BPK282A1)) (UniProt E9BSI1); experiment: Leishmania donovani Ubiquitin Activating Enzyme (LdE1); type: functional; details: 30 µM
T1 sequence (whole entry): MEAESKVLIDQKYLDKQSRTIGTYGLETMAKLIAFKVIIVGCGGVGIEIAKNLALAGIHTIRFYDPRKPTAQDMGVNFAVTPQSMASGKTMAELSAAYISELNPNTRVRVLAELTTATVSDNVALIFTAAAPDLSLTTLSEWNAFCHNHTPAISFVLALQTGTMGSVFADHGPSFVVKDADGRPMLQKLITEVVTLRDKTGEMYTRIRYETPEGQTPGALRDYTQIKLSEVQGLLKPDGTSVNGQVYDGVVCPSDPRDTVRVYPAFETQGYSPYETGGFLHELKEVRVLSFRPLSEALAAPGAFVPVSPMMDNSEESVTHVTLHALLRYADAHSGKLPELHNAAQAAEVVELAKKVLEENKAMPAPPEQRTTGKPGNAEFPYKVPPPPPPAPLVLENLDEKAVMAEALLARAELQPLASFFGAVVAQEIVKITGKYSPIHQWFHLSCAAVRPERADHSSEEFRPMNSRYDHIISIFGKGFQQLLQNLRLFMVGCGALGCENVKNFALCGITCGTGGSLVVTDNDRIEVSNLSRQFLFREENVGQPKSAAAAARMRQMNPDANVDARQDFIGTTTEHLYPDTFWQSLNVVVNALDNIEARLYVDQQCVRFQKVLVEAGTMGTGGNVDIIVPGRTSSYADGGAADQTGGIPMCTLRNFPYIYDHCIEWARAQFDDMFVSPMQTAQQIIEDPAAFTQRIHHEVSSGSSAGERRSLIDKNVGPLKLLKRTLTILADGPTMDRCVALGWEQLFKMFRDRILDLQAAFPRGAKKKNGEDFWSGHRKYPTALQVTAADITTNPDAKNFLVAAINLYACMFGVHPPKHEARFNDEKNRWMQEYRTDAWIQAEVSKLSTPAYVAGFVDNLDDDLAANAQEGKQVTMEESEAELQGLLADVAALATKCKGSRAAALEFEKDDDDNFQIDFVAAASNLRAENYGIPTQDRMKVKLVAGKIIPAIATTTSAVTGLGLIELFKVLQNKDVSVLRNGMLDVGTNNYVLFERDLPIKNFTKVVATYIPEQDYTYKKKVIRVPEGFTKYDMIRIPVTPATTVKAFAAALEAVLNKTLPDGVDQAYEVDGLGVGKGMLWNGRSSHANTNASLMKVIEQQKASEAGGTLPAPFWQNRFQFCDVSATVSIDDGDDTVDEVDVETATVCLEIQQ

[3] = biological target: AMP-activated protein kinase, AMPK (Homo sapiens) (UniProt P54646+O43741+P54619+Q9UGJ0+Q9Y478+Q13131+Q9UGI9); experiment: AMP-dependent Kinase enzyme assay. An in vitro enzyme assay that detects ADP turnover that is directly proportional to AMPK activity. This uses naive AMPK that is activated during the assay with MK-8722; type: functional; details: 30 µM
[4] = biological target: Sialic acid-binding Ig-like lectin 9 (Homo sapiens) (UniProt Q9Y336); experiment: Hs-Siglec9 ALPHAscreen SOP 20170721; details: 10 µM
Chain of Sialic acid-binding Ig-like lectin 9 (Homo sapiens) (Q9Y336 whole entry): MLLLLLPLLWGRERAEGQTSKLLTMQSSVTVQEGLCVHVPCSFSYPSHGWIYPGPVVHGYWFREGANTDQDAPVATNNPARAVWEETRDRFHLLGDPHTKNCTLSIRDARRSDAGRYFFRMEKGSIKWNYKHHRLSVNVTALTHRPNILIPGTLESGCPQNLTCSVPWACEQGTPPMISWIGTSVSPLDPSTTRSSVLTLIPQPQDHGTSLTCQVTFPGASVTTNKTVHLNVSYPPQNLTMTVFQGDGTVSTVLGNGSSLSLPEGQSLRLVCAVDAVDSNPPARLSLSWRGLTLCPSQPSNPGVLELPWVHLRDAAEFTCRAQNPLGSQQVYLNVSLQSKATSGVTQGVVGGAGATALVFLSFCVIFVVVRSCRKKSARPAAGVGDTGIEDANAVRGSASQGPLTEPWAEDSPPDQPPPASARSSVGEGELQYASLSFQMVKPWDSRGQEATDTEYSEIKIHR

Trypanosoma cruzi = experiment: Trypanosoma cruzi phosphomannomutase and mannose-1-phosphate guanylyltransferase assay; type: functional; details: 10 µM
[5] = biological target: T2, Arginase-2, mitochondrial (Homo sapiens) (UniProt P78540); experiment: in vitro enzyme assay to detect the production of urea directly proportional to the activity of Arginase II; type: functional; details: 33.3 µM; also: in the data most compounds retested in dose-response had high values
T2 sequence (whole entry): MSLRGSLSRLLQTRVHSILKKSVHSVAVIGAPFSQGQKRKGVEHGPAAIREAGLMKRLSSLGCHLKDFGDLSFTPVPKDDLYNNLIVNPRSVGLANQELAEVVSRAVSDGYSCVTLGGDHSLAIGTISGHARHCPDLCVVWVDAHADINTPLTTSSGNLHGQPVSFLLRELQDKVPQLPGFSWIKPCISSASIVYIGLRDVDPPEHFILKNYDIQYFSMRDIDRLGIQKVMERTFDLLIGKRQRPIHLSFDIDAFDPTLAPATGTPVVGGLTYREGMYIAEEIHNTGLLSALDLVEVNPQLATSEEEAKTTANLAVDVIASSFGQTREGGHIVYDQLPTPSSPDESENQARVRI

[6] = biological target: T3, Proteasome subunit beta (Trypanosoma cruzi) (UniProt O96673); experiment: Trypanosoma cruzi proteasome chymotrypsin-like activity (TcProtChymo) assay.; also: in the data most compounds retested in dose-response had high values; type: functional; details: 9.37 µM
T3 sequence (whole entry): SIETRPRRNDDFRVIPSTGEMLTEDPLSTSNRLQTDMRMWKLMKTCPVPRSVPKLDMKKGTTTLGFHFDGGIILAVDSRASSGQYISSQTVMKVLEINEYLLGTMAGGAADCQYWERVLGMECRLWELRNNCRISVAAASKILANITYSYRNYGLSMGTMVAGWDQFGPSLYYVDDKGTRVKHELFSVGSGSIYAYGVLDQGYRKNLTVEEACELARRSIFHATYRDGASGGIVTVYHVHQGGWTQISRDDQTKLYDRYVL

Homo sapiens = organism: Homo sapiens; experiment: To identify inhibition of the IFN signalling (Jak-Stat) pathway via expression of an eGFP reporter gene under the control of an IFN-stimulated response element (ISRE) containing MxA promoter.; type: functional; details: 30 µM
[7] = biological target: T4, Tyrosyl-tRNA synthetase, putative (Trypanosoma cruzi (strain CL Brener)) (UniProt Q4DSP6); experiment: Trypanosoma cruzi tyrosyl tRNA synthetase (TcYRS) _High Tyrosine SOP; type: functional; details: 30 µM; also: in the data most compounds retested in dose-response had high values
T4 sequence (whole entry): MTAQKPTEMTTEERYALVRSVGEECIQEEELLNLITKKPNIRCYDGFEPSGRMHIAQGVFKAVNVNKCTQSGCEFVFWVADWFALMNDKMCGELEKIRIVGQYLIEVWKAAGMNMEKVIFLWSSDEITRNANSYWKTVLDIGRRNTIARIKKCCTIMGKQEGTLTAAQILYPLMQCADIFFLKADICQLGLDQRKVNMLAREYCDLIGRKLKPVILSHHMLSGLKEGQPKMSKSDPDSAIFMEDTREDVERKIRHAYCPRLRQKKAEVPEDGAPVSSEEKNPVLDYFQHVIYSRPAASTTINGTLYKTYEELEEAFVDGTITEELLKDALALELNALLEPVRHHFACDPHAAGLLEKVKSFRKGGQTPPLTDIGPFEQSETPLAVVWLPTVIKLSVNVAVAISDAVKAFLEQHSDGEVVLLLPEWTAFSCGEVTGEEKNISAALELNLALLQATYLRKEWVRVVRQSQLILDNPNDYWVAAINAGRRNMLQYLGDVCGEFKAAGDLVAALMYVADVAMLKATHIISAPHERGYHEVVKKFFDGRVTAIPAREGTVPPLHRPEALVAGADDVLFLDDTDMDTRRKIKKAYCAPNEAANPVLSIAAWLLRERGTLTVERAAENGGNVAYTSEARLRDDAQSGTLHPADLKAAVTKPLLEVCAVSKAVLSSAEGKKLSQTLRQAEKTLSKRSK

[8] = biological target: T4, Tyrosyl-tRNA synthetase, putative (Trypanosoma cruzi (strain CL Brener)); experiment: Trypanosoma cruzi tyrosyl tRNA synthetase (TcYRS) SOP; type: functional; details: 30 µM
[9] = biological target: Chromo domain-containing protein 1 (Saccharomyces cerevisiae (strain ATCC 204508 / S288c) (Baker's yeast)) (UniProt P32657); experiment: ScCHD-1 Enzyme Inhibition Assay; type: functional; details: 30 µM; also: in the data most compounds retested in dose-response had high values
Chain of Chromo domain-containing protein 1 (Saccharomyces cerevisiae (strain ATCC 204508 / S288c) (Baker's yeast)) (P32657 whole entry, the tested form may be a part): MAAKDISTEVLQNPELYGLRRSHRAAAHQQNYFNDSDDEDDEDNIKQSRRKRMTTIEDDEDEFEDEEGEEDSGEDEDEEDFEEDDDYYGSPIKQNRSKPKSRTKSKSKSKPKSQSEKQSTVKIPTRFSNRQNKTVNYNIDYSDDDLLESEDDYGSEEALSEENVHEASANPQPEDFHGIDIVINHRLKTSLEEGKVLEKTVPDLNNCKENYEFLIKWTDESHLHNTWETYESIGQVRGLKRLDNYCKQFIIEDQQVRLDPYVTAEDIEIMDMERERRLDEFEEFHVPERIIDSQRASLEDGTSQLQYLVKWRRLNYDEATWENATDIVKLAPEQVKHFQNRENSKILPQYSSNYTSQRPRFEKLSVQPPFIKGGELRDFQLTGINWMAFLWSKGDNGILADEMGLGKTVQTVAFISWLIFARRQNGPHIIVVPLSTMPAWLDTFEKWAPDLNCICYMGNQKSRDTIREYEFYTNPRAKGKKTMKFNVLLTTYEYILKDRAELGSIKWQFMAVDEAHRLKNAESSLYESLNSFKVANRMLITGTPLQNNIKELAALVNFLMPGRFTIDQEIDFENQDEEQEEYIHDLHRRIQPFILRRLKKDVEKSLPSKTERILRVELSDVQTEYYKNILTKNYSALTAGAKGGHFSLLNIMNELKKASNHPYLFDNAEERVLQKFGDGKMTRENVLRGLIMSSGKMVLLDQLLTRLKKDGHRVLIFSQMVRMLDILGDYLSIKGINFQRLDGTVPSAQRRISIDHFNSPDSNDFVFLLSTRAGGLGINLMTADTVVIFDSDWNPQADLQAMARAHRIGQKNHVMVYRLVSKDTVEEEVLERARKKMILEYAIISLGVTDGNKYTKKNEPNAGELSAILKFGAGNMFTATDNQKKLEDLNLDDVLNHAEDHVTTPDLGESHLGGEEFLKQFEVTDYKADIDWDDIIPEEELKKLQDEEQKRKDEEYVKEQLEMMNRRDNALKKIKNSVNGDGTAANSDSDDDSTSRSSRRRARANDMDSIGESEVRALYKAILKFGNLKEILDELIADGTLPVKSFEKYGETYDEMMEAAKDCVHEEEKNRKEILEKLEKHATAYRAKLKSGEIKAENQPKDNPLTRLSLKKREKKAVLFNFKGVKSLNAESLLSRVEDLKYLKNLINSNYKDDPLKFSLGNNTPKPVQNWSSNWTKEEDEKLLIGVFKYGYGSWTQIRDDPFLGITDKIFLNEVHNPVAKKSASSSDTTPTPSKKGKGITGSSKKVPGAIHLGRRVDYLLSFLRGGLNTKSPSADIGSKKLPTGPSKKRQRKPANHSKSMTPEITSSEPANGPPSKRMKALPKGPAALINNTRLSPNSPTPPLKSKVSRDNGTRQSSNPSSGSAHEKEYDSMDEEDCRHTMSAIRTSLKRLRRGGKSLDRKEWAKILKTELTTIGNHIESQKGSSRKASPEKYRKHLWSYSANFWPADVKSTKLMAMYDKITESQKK

Row | SMILES | Percent Effect [1] [%] | Percent Effect [2] [%] | Percent Effect [3] [%] | Percent Effect [4] [%] | Percent Effect (Trypanosoma cruzi) [%] | Percent Effect [5] [%] | Percent Effect [6] [%] | Percent Effect (Homo sapiens) [%] | Percent Effect [7] [%] | Percent Effect [8] [%] | Percent Effect [9] [%]
1 | Cc1cnn(CC2CCCN2Cc2nccn2C)c1 (configuration not stated) | -3.05 | -16.5 | -3.78 | -0.409 | 3.59 | 1.5 | 3.94 | 4.67 | 4.17 | 5.06 | -13.2
2 | Cc1ccc(CN2CC3(CCN(C(=O)c4cscn4)C3)C2)s1 | 1.32 | 0 | 1.31 | 11.8 | -2.98 | 3.19 | 9.85 | -1.49 | 7.29 | -1.24 | -1.23
3 | CCc1nnc2n1CCN(C(=O)Cc1csc(-c3ccco3)n1)C2 | -4.35 | 15.2 | -5.8 | 9.4 | -1.04 | 3.8 | 8.76 | 13.3 | 4.43 | 11.4 | -4.32
4 | COc1ccc(CN2CCn3c(CNS(C)(=O)=O)nnc3C2)cc1 | -9.41 | 5.41 | -37.8 | -5.71 | -16.5 | -3.5 | 2.77 | 14.7 | 0 | 5.13 | 1
5 | Cc1ccc(C(=O)N2CCSCC2)cc1NC(=O)NCCO | -5.08 | 2.74 | 6.7 | 18.5 | 1.39 | -1.2 | 9.68 | 15.2 | 6.25 | 11.1 | -3.9
6 | OC[C@H]1CC[C@]2(CC1)CN(Cc1ccccc1F)Cc1ccccc1O2 | -4.99 | 4.05 | 15.1 | 6.64 | 4.15 | 2.55 | 12.6 | 41.4 | 3.23 | 14.3 | -0.993
7 | Cc1nnc(NC(=O)CN(C)CC2CCCN2c2cccnn2)s1 (configuration not stated) | -6.6 | -2.7 | -10.9 | 17.7 | -1.56 | -1.67 | 17.3 | 17.7 | 5.94 | 1.22 | 0.656
8 | CC1CCN(C(=O)CN(Cc2ccco2)C2CC2)CC1 | -1.66 | 2.6 | 6.73 | 0.322 | 6.95 | -1.47 | 7.84 | 3.81 | 1.91 | 7.06 | -5.98
9 | CC(C)CC(=O)N1CCN(C(=O)N(C)C)CC2(CC(=O)N(C)C2)C1 (configuration not stated) | -2.6 | -27 | 0.411 | -1.03 | 6.25 | -2.5 | -1.61 | -26.2 | 2.97 | -3.66 | -3.69
10 | Cc1cnn(CC2CCCCN2C(=O)c2ccc3nnc(C)n3c2)c1 (configuration not stated) | 3.48 | 13 | -0.0421 | -9.14 | -4.6 | -1.9 | 15.9 | 21 | 5.71 | 18.8 | -5.8
11 | CCCn1nc(C)c(CNC(=O)C2COc3c(cccc3OC)C2)c1C (configuration not stated) | -3.57 | 2.74 | -2.55 | 6.74 | 1.19 | -5.59 | 15.5 | 10.2 | 6.25 | 16.1 | -3.25
12 | O=C(Cc1ccccn1)N1CCN(CC2CC2)c2ncccc2C1 | -4.53 | 10.7 | 3.91 | 0.314 | 0.591 | -0.699 | 4.85 | 9.79 | 6.38 | 16.7 | -7.07
13 | CSCCC(=O)N1CCC(Oc2cc(C)ccc2F)(C(=O)O)CC1 | -1.39 | -1.39 | -5.71 | -2.17 | -2.43 | -1.32 | 0.351 | -30.7 | -2.1 | 2.56 | 2.79
14 | CN(C(=O)c1cccc2[nH]ncc12)C1CCN(c2ccccn2)CC1 | -8.48 | 7.79 | -0.81 | -5.52 | -4.6 | -3.16 | -4.12 | 30.5 | 0.952 | 2.35 | -18.1
15 | CCC(O)CN1CCN(C(=O)c2ccnc(N(C)C)c2)CC1 (configuration not stated) | -1.16 | 5.41 | -5.16 | 13 | 6.37 | 14.3 | 4.83 | -0.0962 | 1.59 | 12.2 | -4.75
16 | NC(=O)C1CCN(C(=O)c2ccn(-c3ccc(F)cc3)n2)C1 (configuration not stated) | -2.82 | 5.41 | 0.129 | -2.22 | -6.96 | 4.25 | 5.39 | 6.15 | 4.95 | 11 | 1.99
17 | Cc1cc2c(=O)n3c(nc2s1)CCN(C(=O)c1cnn(C)c1C)CC3 | -6.2 | -17.6 | 6.62 | 5.04 | 1.98 | -6.26 | 9.83 | 13 | 5.38 | 11.7 | -18.8
18 | COc1ccc(CC(=O)N(C)Cc2nnc3ccccn23)cc1 | -4.71 | 26 | 2.72 | -2.77 | 3.62 | -6.53 | 17.1 | 12.6 | 8.57 | 25.9 | 77.9
19 | CC(=O)N1CCC(Oc2ccc(Cl)cn2)CC1 | -1.02 | 5.48 | -4.62 | 4.94 | 4.5 | 8.64 | 3.19 | 18.8 | 3.23 | 7.5 | -4.92
20 | CN(CCNC(=O)Nc1ccncc1)C1CCCCC1 | -4.37 | 21.6 | -4.55 | 6.96 | 8.21 | -0.401 | 16.6 | 8.26 | 5.42 | 23.5 | -11
21 | Cc1nn(C)c(N(C)C)c1CNCc1ccccc1Cn1cncn1 | -6.25 | 6.33 | -0.0601 | 1.64 | -1.33 | 0.215 | 6.52 | 3.54 | 3.12 | -5.06 | -11.2
22 | O=C(CNC(=O)N1CCc2c([nH]c3ccc(Cl)cc23)C1)N1CCOCC1 | -8.87 | -4 | 11.7 | -3.55 | -2.55 | -20.2 | 10.5 | 7.25 | -3.17 | -5.13 | -12.6
